Records with an inconclusive call do not appear. Calls of active or inactive are those of the source. Calls follow the shape of the dose curve; as a rule, active = well fitted inhibition curve with a large enough effect; inconclusive = small, poorly fitted or top-dose-only effect; inactive = flat fitted curve, though single readings scatter.
Legend:
Assay in all cases: qHTS profiling for inhibitors of Plasmodium falciparum proliferation (AID 504749); also: nearly all actives have a fitted effect of over 60% in size
Conditions in all cases: P. falciparum in erythrocytes, SYBR Green DNA, 72 h; series mostly up to 28.7 µM
[1] = tested on: CP291
Summary of the method: (§1)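 In a 72 h erythrocytic culture (37 C, humidified, 5% CO2) at 2.5% hematocrit and 0.3% starting parasitemia, compounds were tested; SYBR Green I in detergent lysis buffer stained parasite DNA overnight.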

[2] = tested on: CP297
Summary of the method: as §1

[3] = tested on: CP305
Summary of the method: as §1

[4] = tested on: CP315
Summary of the method: as §1

[5] = tested on: CP325
Summary of the method: as §1

[6] = tested on: CP329
Summary of the method: as §1

[7] = tested on: CP335
Summary of the method: as §1

[8] = tested on: DFO2036
Summary of the method: as §1

[9] = tested on: DIV14
Summary of the method: as §1

[10] = tested on: DIV17
Summary of the method: as §1

[11] = tested on: DIV30
Summary of the method: as §1

[12] = tested on: Dd2
Summary of the method: as §1

[13] = tested on: ECU
Summary of the method: as §1

[14] = tested on: FAB9
Summary of the method: as §1

[15] = tested on: GB4
Summary of the method: as §1

[16] = tested on: HB3
Summary of the method: as §1

[17] = tested on: ICS
Summary of the method: as §1

[18] = tested on: JCK
Summary of the method: as §1

[19] = tested on: N140
Summary of the method: as §1

[20] = tested on: P93_24
Summary of the method: as §1

Measured: Potency
Potency is read from the fitted curve at half-maximal effect.

Cc1ccc(=O)n(-c2ccccc2)c1
inactive: all assays above

COc1cc2c(cc1OC)-c1cc(=Nc3c(C)cc(C)cc3C)n(C)c(=O)n1CC2
active: [1] 2.13 µM | [2] 5.36 µM | [3] 3.79 µM | [4] 6.75 µM | [5] 4.26 µM | [6] 4.78 µM | [7] 4.26 µM | [8] 3.55 µM | [9] 3.01 µM | [10] 3.38 µM | [11] 6.01 µM | [12] 7.94 µM | [13] 5.01 µM | [14] 3.98 µM | [15] 2.69 µM | [16] 7.08 µM | [17] 1.78 µM | [18] 5.62 µM | [19] 3.16 µM | [20] 3.55 µM

CCN(CC)CCNC(=O)c1ccc(NC(C)=O)cc1
inactive: all assays above

CCN1CCC[C@H]1CNC(=O)c1c(O)c(Cl)cc(Cl)c1OC
inactive: all assays above

CCCCOCCOCCOCc1cc2c(cc1CCC)OCO2
inactive: all assays above

CCN(Cc1ccncc1)C(=O)C(CO)c1ccccc1 (stereo not given)
inactive: all assays above

C[N+](C)(C)CCOC(=O)CCC(=O)OCC[N+](C)(C)C
inactive: all assays above

CC(N=C(NC#N)Nc1ccncc1)C(C)(C)C (stereo not given)
inactive: all assays above

NC(=O)c1cn(Cc2c(F)cccc2F)nn1
inactive: all assays above

CCCCNC(=O)NS(=O)(=O)c1ccc(C)cc1
inactive: all assays above

CC(=O)[C@@]1(O)CC[C@H]2[C@@H]3CCC4=CC(=O)CC[C@]4(C)[C@H]3CC[C@@]21C
inactive: all assays above

O=C(CCNNC(=O)c1ccncc1)NCc1ccccc1
inactive: all assays above

CCN1CCc2nc(N)oc2CC1
inactive: all assays above

— PubChem BioAssay (NCATS)
